# MITF inh – inhibitors of human MITF; actives 0.91% (n = 650,000); AID 1259374; inhibition, % at 2.6 µM; AlphaScreen MITF homodimerization, bead proximity signal; O75030; in the data active means inhibition above about 50%
# TEAD-YAP block – TEAD-YAP interaction inhibition | HEK-TIYL cells, TEAD-Gal4/YAP UAS-luciferase luminescence | inhibition, % at 9.12 µM | actives 1.4% (n = 640,000); in the data active means inhibition above about 32%
# GPR151 ag – activates the human receptor GPR151 | Q8TDV0 | PathHunter beta-arrestin GPR151 cells, luminescence | activation, % at 11.2 µM | actives 1% (n = 650,000) | AID 1508602; in the data active means activation above about 4.9%
# FBW7 activator – activators of human E3 ligase FBW7. Q969H0. AlphaScreen FBW7–phospho-cyclin E peptide binding, activator screen. normalized activity (activation), % at 26.1 µM. actives 0.13% (n = 650,000). AID 1259310; in the data active means normalized activity above about 1.9%;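 further: purified mutant Fbw7 with reduced substrate affinity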
# Hits are given with their value; n = inactive. This is a sample that favours compounds with a hit; in the whole collection about 3.4% have one here.
SMILES,MITF inh,TEAD-YAP block,GPR151 ag,FBW7 activator
Cn1nccc1C(=O)Nc1ccc(OC(=O)c2ccnn2C)cc1,n,34,n,n
CC1=C(C(=O)OCC(F)(F)C(F)(F)F)C(c2ccc(Cl)cc2)NC(=O)N1 (centres undefined),n,n,n,n
CCOC(=O)Cn1c(=O)c(-c2cc([N+](=O)[O-])ccc2NC)nc2cc3ccccc3cc21,n,n,n,n
CCOc1ccc(Nc2ncnc3nc[nH]c23)cc1,n,51,n,n
Cc1nc(NCCNC(=O)Nc2cccc(Cl)c2C)cc(N(C)C)n1,n,n,n,n
O=S(=O)(Nc1cccc2cccnc12)c1ccc2ccccc2c1,n,n,n,n
Cc1ccc2nc(-c3ccc(NC(=O)/C=C\C(=O)O)cc3)sc2c1,n,34.9,n,n
Cc1cnc(CNc2cc(-c3ccccc3F)nc(-c3ccccn3)n2)nc1,n,33.2,n,n
CCc1ccc(OCC(=O)Nc2cccc(Cl)c2)cc1,n,n,n,n
CCN1C=CC(=C2C(=O)c3ccccc3C2=O)C=C1,n,95.3,n,n
Cc1nc2ccccc2c2c1CC(C(C)(Cl)Br)O2 (centres undefined),n,34,n,n
COc1ccc(/C=C(\C#N)c2ccccc2)c(OC)c1,n,32.5,n,n
COc1cc(C(=O)N2CCN(Cc3cccc(Cl)c3)CC2)cc(OC)c1OC,n,n,n,n
CCOc1ccccc1NC(=O)C(=O)N/N=C/c1cccc(OC)c1O,n,79.2,n,n
COC(=O)c1ccccc1NC(=O)Cn1ncc2c(=O)oc3ccccc3c21,n,n,n,n
CC1=NOC(=O)/C1=C/c1ccc(OCc2ccc(Cl)cc2)cc1,56,n,n,n
COc1ccc(Cc2cnc(NC(=O)c3sc4ccccc4c3Cl)s2)cc1,n,48.2,n,n
CCOC(=O)c1[nH]c2c(c1C)C(=O)CC(c1ccccc1)C2 (centres undefined),n,47,n,n
COc1ccc2[nH]c(=O)c(CN(Cc3cccnc3)C(=O)Nc3ccc(F)cc3)cc2c1,n,46,n,n
O=C(N/N=C\c1ccc(O)cc1O)c1cncc(Br)c1,79.0,n,n,n
COc1cccc(CN2C(=O)C3C(C(=O)Nc4cccc(SC)c4)C4C=CC3(O4)C2C(=O)NC2CCCC(C)C2C)c1 (centres undefined),n,n,n,n
Cc1cc(NC(=O)CSc2nc3ccccc3c(=O)n2CCCC(=O)NCCc2ccccc2)n[nH]1,n,n,n,n
Cc1onc(-c2ccccc2)c1C1=N/C(=C\c2cccc(Br)c2)C(=O)O1,n,n,n,2.2
O=C(O)CCc1ccc(-c2cnn3c(N4CCC(O)CC4)ccnc23)cc1,n,37,n,n
COc1ccc(C2=CC(c3ccccc3F)n3c(nc4ccccc43)N2)cc1 (centres undefined),n,35,n,n
SMILES,MITF inh,TEAD-YAP block,GPR151 ag,FBW7 activator
FC(F)(F)c1cccc(NCc2cn3ccccc3n2)c1,n,n,n,n
CCCOCCOC(=O)c1[nH]c2c(c1C)C(=O)CC(c1cccs1)C2 (centres undefined),n,56,n,n
CCOC(=O)c1cc(NS(=O)(=O)c2cccc(C)c2)cc(C(=O)OCC)c1,n,n,n,n
CC1CCCCC1NC(=O)c1cc(S(=O)(=O)N2CCOCC2)cn1C (centres undefined),n,n,n,n
COc1cc(NC(=O)c2cccc(-n3cc(N(C)c4nnnn4-c4ccccc4)cn3)c2)ccc1N1CCOCC1,n,38.4,n,n
COc1ccc(C2NC(=S)NC(C)=C2C(=O)c2ccccc2)cc1 (centres undefined),n,57,n,n
COC(=O)CNS(=O)(=O)Nc1ccc(-c2nc3ccc(C)cc3s2)cc1,n,67.4,n,n
O=C1NC(=Nc2ccc(O)cc2)S/C1=C\c1ccc(F)cc1,n,32.0,n,n
O=c1[nH]c(N2CCOCC2)nc2c1CCN(Cc1ccccc1F)C2,n,n,n,n
Cc1ccc2oc(C(=O)NCCc3ccc(S(N)(=O)=O)cc3)c(C)c2c1,n,n,n,n
CC(=O)N1C(=O)/C(=C2\SC(=O)NC2=O)c2ccccc21,n,n,n,n
Cc1ccc(-c2cnc(NC3CC3)nc2)cc1,n,54,n,n
CC(C)Oc1ccc(CN2CCc3nnc(CCNC(=O)C4CCC4)n3CC2)cc1,n,n,n,n
Cc1ccc2cc(N)ccc2n1,n,n,n,n
OC1CCC(Nc2nc(NC3CCN(Cc4ccccc4)CC3)c3ncn(-c4ccsc4)c3n2)CC1 (centres undefined),n,60,n,n
CCCC/C=C\c1cnc2c(NCCc3cccnc3)nccn12,n,n,n,n
c1ccc2[nH]c(CNc3nc(Nc4ccncn4)nc4c3ncn4-c3ccsc3)nc2c1,n,82.3,n,n
Nc1ccc(-c2nc3cc(N)ccc3o2)c(O)c1,n,n,n,n
Nc1nc2ccccc2n1C(=O)c1ccc(Cl)cc1,n,70.7,n,n
Cc1sc2nc(SCC(=O)NC3CCCC3)nc(N)c2c1C,n,n,n,n
O=C(CSc1ccc(F)cc1)Nc1ccc(-c2ccn[nH]2)cc1,n,n,n,n
O=C(CSCc1c(Cl)cccc1Cl)N1CCOCC1,n,n,n,n
CCOC(=O)c1cc(NC(=O)Cn2cc(C=O)c3ccccc32)ccc1Cl,n,35.2,n,n
CCCOc1ccc(C2NC(=O)NC(C)=C2C(=O)OCc2ccc3c(c2)OCO3)cc1 (centres undefined),n,54.9,n,n
COc1ccccc1N1CCN(c2nnnn2-c2ccccc2)CC1,n,36.8,n,n
SMILES,MITF inh,TEAD-YAP block,GPR151 ag,FBW7 activator
C[C@@H](c1ccccc1)n1c(=O)[nH]c2ncc(-c3ccc(S(C)(=O)=O)cc3)nc21,n,n,n,n
COc1ccc(CN2CCN(c3ncnc4sc(C)c(C)c34)CC2)c(OC)c1OC,n,n,n,n
CCn1c(SCC(=O)Nc2ccc(OC)cc2)nnc1-c1c[nH]c2ccccc12,n,n,n,n
COc1ccc(C2=N/C(=C\c3ccc(OC)c(OC(C)=O)c3)C(=O)O2)cc1OC,n,n,n,n
Brc1cccc(/C=N/n2cnnc2)c1,n,91.2,n,n
COC(=O)C1=C(C)N(c2ccc(Cl)cc2)/C(=C\c2ccc(OC)cc2)C1=O,n,n,n,n
C/C=C/c1ccc(OCCNC)c(OC)c1,n,n,n,n
C1CN(c2nc3nonc3nc2N2CCOCC2)CCO1,n,n,n,n
CC1Cc2ccccc2N1c1ncnc(N)c1[N+](=O)[O-] (centres undefined),n,81.5,n,n
Cc1ccc(-n2nc(C)c(NC(=O)CCl)c2C)cc1C,n,44.7,n,n
Oc1c(C(Nc2ccccn2)c2ccc(C(F)(F)F)cc2)ccc2cccnc12 (centres undefined),n,45.6,n,n
CC(C)C(=O)Nc1ccc2oc(-c3ccccc3F)nc2c1,n,72,n,n
COc1cccc(-c2cnc(NCc3cccc(F)c3)n2C)c1,n,45,n,n
CN(C)c1ccc(-c2ccc3ccccc3n2)cc1,n,76,n,n

# Screening data (PubChem BioAssay)
